Records with an inconclusive call do not appear. Activity calls are given as the source filed them.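 The calls were made as follows, unless noted: active = viability at or below 30% in both replicate assays; inconclusive = viability at or below 30% in just one of the two assays; inactive = the rest.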
What was measured:
[1] = Her2 expression decrease, cell viability multiplex – SKBR3 breast tumor cells, AlphaScreen, ATP viability, primary screen (AID 461;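 active = Her2 level under about 52% in both replicate screens, with viability over 70% of control, limit read from the data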;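 as to Her2 level: lower value means less Her2 protein in the cells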;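 as to viability: percent of carrier control wells set as 100% viability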); conditions: SKBR3 Her2 protein level, 18-24 h, measured here: SKBR3 viability, ATP luminescence, at 10 µM
[2] = target: Receptor tyrosine-protein kinase erbB-2 (Homo sapiens) (UniProt P04626); experiment: as above; conditions: 18-24 h, at 10 µM, stronger effect = lower value
Chain of Receptor tyrosine-protein kinase erbB-2 (Homo sapiens) (P04626 whole entry, looked up): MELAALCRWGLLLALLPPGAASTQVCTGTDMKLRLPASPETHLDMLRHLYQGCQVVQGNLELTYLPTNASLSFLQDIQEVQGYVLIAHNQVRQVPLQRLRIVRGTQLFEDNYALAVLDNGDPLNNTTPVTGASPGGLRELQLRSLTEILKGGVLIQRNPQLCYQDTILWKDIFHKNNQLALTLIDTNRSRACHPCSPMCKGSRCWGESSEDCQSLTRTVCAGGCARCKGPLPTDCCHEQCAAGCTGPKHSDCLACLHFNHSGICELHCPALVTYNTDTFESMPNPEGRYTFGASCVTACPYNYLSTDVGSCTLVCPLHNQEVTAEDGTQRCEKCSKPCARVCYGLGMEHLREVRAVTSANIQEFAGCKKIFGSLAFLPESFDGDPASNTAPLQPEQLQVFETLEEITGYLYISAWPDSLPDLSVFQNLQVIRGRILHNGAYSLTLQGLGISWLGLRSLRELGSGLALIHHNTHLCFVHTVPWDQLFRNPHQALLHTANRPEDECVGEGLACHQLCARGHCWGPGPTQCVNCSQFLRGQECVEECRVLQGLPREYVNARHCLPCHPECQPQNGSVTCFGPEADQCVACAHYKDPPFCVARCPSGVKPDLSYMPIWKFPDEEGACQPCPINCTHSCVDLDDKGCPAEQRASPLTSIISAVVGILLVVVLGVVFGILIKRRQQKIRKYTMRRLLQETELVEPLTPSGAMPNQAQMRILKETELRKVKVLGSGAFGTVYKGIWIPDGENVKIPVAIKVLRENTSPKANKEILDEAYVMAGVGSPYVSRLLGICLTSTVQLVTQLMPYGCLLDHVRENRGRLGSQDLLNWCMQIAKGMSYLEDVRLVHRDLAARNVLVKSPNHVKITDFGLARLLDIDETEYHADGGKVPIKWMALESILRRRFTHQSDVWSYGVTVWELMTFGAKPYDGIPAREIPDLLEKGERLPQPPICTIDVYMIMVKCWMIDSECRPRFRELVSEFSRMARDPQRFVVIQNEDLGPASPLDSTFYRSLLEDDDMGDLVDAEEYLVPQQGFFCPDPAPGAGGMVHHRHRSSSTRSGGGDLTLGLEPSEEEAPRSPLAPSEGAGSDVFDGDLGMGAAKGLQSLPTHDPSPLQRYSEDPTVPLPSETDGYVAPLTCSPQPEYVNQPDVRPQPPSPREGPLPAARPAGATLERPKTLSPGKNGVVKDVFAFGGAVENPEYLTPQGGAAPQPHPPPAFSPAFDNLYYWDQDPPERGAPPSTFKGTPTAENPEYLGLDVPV

[3] = reduced viability of SK-BR-3 breast cancer cells – cell-based, 24 h, human, pilot screen (AID 572;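 active = viability at or below 10% of carrier control in both of two separate runs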;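 also: compound exposure lasted between 18 and 24 h rather than exactly 24 h; 100% = carrier-treated control wells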); conditions: SK-BR-3 viability, CellTiter-Glo luminescence, at 10 µM, stronger effect = lower value
[4] = HUVEC growth inhibition – cell-based, human, primary screen (AID 575); conditions: HUVEC proliferation, CellTiter-Glo luminescence, 72 h; at 10 µM; stronger effect = lower value;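 also: 100% = median of untreated cell wells with 0.1% DMSO on each plate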
[5] = H69AR cell proliferation blockers – human, duplicate replicates, primary screen (AID 580;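 active = viability at or under a set limit in both replicates, limit being median viability minus 3 SD, cut at about 48% in these data, passing the limit was not always enough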;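 also: 100% = mean luminescence of untreated wells and 0% = no signal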); conditions: H69AR lung tumor cells viability, ATP luminescence, 72 h; at 10 µM; stronger effect = lower value
[6] = yeast transport mutant growth inhibition pilot in 384-well plates, post-Golgi transport modulator project (AID 636; in the data active = inhibition above about 31%); conditions: absorbance 615 nm, about 18 h, stronger effect = higher value
[7] = growth suppression of yeast trafficking mutant, preliminary HTS, modulators of trafficking downstream of Golgi apparatus project, 1536-format plate, OD 615 nm (AID 637; in the data active = inhibition above about 30%); conditions: yeast transport mutant growth, absorbance 615 nm, 18 h; stronger effect = higher value
[8] = MRP1 drug-resistance reversers in H69AR cells – cell-based, doxorubicin co-treatment, pilot screen (AID 601;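 active = viability loss from added drug above about 55%, and viability with drug at most 40%, in both replicates, limit read from the data, passing the limit was not always enough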); conditions: CellTiter-Glo, 72 h, at 10 µM; for differential viability (reversal): stronger effect = higher value
[9] = S. cerevisiae growth inhibition in permissive medium (OD615), pilot counter-assay for S. cerevisiae lifespan shortening project, permissive growth control (AID 705;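 active = growth inhibition above 25% in both replicates, a cutoff set 3 SD above the mean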); conditions: OD615, 24 h, at 10 µM, stronger effect = higher value
[10] = S. cerevisiae growth inhibition in restrictive medium, OD615, pilot screen, restrictive growth control, yeast lifespan reduction project (AID 706;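 active = growth inhibition above a set limit, 3 SD over mean compound inhibition, in both replicates, cut at about 43% in these data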;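 also: modified DeaD lifespan yeast strain shifted to restrictive glucose medium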); conditions: OD615, 48 h, at 10 µM, stronger effect = higher value
[11] = doxorubicin toxicity protection in MRP-1 cells – H69AR cells, CellTiter-Glo, duplicate, MRP-1 activator project, pilot screen (AID 807;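 active = viability increase at or above a cutoff of the median across tested compounds plus 3 SD, cut at about 8.5% in these data, passing the limit was not always enough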;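 also: compound pretreatment 18-22 h then 72 h combined with doxorubicin; 0% = doxorubicin alone and 100% = vehicle without doxorubicin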); conditions: H69AR viability with doxorubicin, CellTiter-Glo luminescence; at 10 µM; stronger effect = higher value
[12] = viability of HCT116 without oncogenic beta-catenin – human colon tumor cells, pilot screen (AID 823;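 active = cell viability at or below a set limit in both duplicate runs, the limit being the all-compound median minus 4 SD, cut at about 23% in these data, passing the limit was not always enough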;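 also: 0% = wells killed by 20 µM Hyamine and 100% = untreated DMSO cell wells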); conditions: HCT116 beta-catenin knockout viability, CellTiter-Glo, 60 h; at 10 µM; stronger effect = lower value
[13] = viability of PTEN-null HCT116 cells – cell-based, HCT116 clonal line, CellTiter-Glo, pilot screen (AID 824;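 active = viability at or below 27.92% in each of two runs, the all-compound median minus 4 SD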;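 also: 0% = 20 µM Hyamine control and 100% = vehicle cell control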); conditions: HCT116 PTEN-deleted viability, 60 h, at 10 µM, stronger effect = lower value
[14] = RAM pathway blockade in budding yeast – dse1pr::URA3 reporter, 5-FOA selection, pilot screen (AID 869;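 active = inhibition over a set limit, the all-compound mean plus 3 SD, in both replicate runs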;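 also: 0% = DMSO wells with no growth and 100% = 10 µM 1-NA-PP1 with full growth; RAM network block rescues cells from 5-FOA so hits raise OD615 growth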); conditions: S. cerevisiae dse1pr::URA3 5-FOA growth, OD615, 2 d; at 10 µM; stronger effect = higher value; strain carries analog-sensitive mutant Cbk1 kinase
[15] = H69AR cells + 2 uM doxorubicin, measured here: viability with 2 uM doxorubicin, stronger effect = lower value
[16] = H69AR cells, compound alone cytotoxicity

SMILES	viability [1] [%]	Her2 level [2]	viability [3]	viability [4]	viability [5]	inhibition [6]	inhibition [7]	differential viability (reversal) ([8]; H69AR cells + 2 uM doxorubicin)	viability [8, 15] [%]	viability [8, 16] [%]	growth inhibition [9]	growth inhibition [10]	viability increase [11]	viability [12]	viability [13]	inhibition [14]
Cc1ccc(-n2ncc3c(N4CCN(c5ccccc5)CC4)ncnc32)c(C)c1	93	79% (inactive)	93% (inactive)	57.9% (inactive)	80.3% (inactive)	-2.93% (inactive)	1.94% (inactive)									
Cc1csc(NC(=O)CSc2nnc(Cc3cccn3C)n2-c2ccc(F)cc2)n1	77.5	94% (inactive)	77.5% (inactive)	84.8% (inactive)	89.8% (inactive)	4.67% (inactive)	-1.64% (inactive)	1.05% (inactive)	88.8	89.8	-9.58% (inactive)	-0.31% (inactive)	-2.25% (inactive)	94% (inactive)	95.5% (inactive)	4.11% (inactive)
CC1CC(C)CN(c2ncnc3c2cnn3-c2ccc(Cl)cc2)C1 (configuration not stated)	91.5	89.5% (inactive)	91.5% (inactive)	88.5% (inactive)	80.6% (inactive)	0.53% (inactive)	-1.64% (inactive)	3.71% (inactive)	76.9	80.6	-5.74% (inactive)	-8.12% (inactive)	5.58% (inactive)	88.1% (inactive)	95.3% (inactive)	2.44% (inactive)
O=C(C1CCN(c2nnc(-n3cccc3)s2)CC1)N1CCN(Cc2ccc3c(c2)OCO3)CC1	78.5	80.5% (inactive)	78.5% (inactive)	105% (inactive)	82% (inactive)	3.59% (inactive)	1.67% (inactive)	-3.6% (inactive)	85.6	82	10.4% (inactive)	10.1% (inactive)	-0.09% (inactive)	59.1% (inactive)	64.8% (inactive)	2.78% (inactive)
CCc1nc(N)nc(N)c1-c1ccc(Cl)cc1	103	79% (inactive)	103% (inactive)	117% (inactive)				-59.9% (inactive)	95.8	35.9						
COc1ccc(/C=N/n2cnnc2SCc2ccc(OC)cc2)cc1	83.5	90.5% (inactive)	83.5% (inactive)	87.6% (inactive)	89.9% (inactive)	0% (inactive)	4% (inactive)	-6.8% (inactive)	96.7	89.9	4.08% (inactive)	30.7% (inactive)	3.56% (inactive)	90.6% (inactive)	93.9% (inactive)	2.4% (inactive)
O=C(c1ccc(Br)o1)N1CCN(c2ccc3nnc(-c4ccccc4)n3n2)CC1	113	78% (inactive)	113% (inactive)	56.6% (inactive)	75.8% (inactive)	2.82% (inactive)	-0.67% (inactive)	38.7% (inactive)	37.1	75.8		45.7% (active)	-1.47% (inactive)	45% (inactive)	38.8% (inactive)	1.29% (inactive)
CCc1cc2c(=O)c(-c3nc4ccccc4[nH]3)coc2cc1OC(=O)N1CCOCC1	100	81.5% (inactive)	100% (inactive)	64.8% (inactive)		-5.07% (inactive)	-5.08% (inactive)	-13.9% (inactive)	71.6	57.7						
C=CCn1c(N)c(C(=O)OC(C)(C)C)c2nc3ccccc3nc21	102	90.5% (inactive)	102% (inactive)	70.5% (inactive)		0.66% (inactive)	1.94% (inactive)	-15.9% (inactive)	66.7	50.8						
O=C(CSc1nnc2scc(-c3ccccc3)n12)Nc1nsc(-c2ccccc2)n1	82.5	78% (inactive)	82.5% (inactive)	70.3% (inactive)		-6.53% (inactive)	0.48% (inactive)	-14.1% (inactive)	75.2	61.1						
CCOC(=O)c1c(NC(=O)Cn2c(C)nc3ccccc32)sc2c1CCC2	107	107% (inactive)	107% (inactive)	63% (inactive)		-4.53% (inactive)	-0.97% (inactive)	3.14% (inactive)	54.7	57.8						
Cc1ccc(/C=c2\s/c(=C(/C#N)C(=O)N3CCCC3)n(Cc3ccco3)c2=O)s1	87.5	79% (inactive)	87.5% (inactive)	59.3% (inactive)		-1.95% (inactive)	1.9% (inactive)	15.8% (inactive)	28.1	43.9						
C=C(C)COc1ccc(-c2nc(N)ncc2Oc2ccccc2OCC)c(O)c1	79	84.5% (inactive)	79% (inactive)	85.5% (inactive)		-0.66% (inactive)	24.4% (inactive)	-12.4% (inactive)	51.6	39.1						
